Data on 60 compounds can be found in PubChem BioAssay AID2094 (Broad Institute, 2009).

Molecules are shown by their SMILES. The whole screen tested about 300,000 compounds, of which about 1,200 (0.4%) were called active. Only a selection was taken, and actives are over-represented in it overall. Unmarked numbers belong to inactive results. Cut-off read from the data, not from the text of the source: active = activity change below about -75% (passing the limit was not always enough); inconclusive = no clear call, values can overlap the other calls.

The experiment in a line: Vibrio harveyi AI-2 quorum sensing modulators, primary screen, JMH597 strain, luminescence/OD600 ratio (AID 2094).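 Note: luminescence divided by OD600 gain over 9 h not by final OD600 alone.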 As to conditions: Vibrio harveyi JMH597 AI-2 luminescence/OD600 ratio, 9 h; at 7.5 µM; active compounds read low; 0 = neutral-control median; strain lacks LuxN and CqsS sensors.
As to `O=C(O)c1c(NC(=O)N2CCCC2)sc2c1CCCC2`, the activity change was 6.56%. With `CN(Cc1cccnc1)C(=O)c1cc(COc2ccc3ncccc3c2)on1`, the activity change was 38.5%.

On to `Cc1cc(S(=O)(=O)N2CCOCC2)ccc1OCC(=O)N1CCOCC1`, for which the activity change was 18.8%.

`CCOc1ccc(/C=N/NC(N)=S)cc1`: the activity change is -94.8% (active). For the compound `CC(C)C(C)NC(=O)COc1ncnc2ccccc12` (stereo not given), the activity change is 19.9%. In the case of `COc1ccc(CN(C)C(=O)c2cc(-c3ccc(C)cc3C)nc3ccccc23)c(OC)c1OC` it was 10.3%; in that of `O=C(Nc1ccccc1)c1ccco1`, 10.6%. Turning to `COc1cccc(NC(=O)c2ccc(S(=O)(=O)N(C)C)cc2)c1`, the activity change was 14.9%. Consider `O=C(c1cc(COc2cccc(C(F)(F)F)c2)on1)N1CCSCC1`, for which the activity change is -30.7%. `CCCc1ccc(OCCNC(=O)c2ccco2)cc1`: the activity change is -83.3% (active). Consider `CC1CCN(C(=O)Cn2nnnc2CN2CCOCC2)CC1`, for which the activity change was 8%. Turning to `CN(C)S(=O)(=O)c1ccc(Oc2ccc(S(=O)(=O)N(C)C)cc2)cc1`, the activity change was -86.2% (active). For `CCCc1cc(=O)oc2c(C)c(OC(C)C(=O)NCC(O)c3ccccc3)ccc12` (stereo not given), the activity change is 23.7%.

As to `O=C1COc2ccc(S(=O)(=O)NCCc3ccc(Cl)cc3)cc2N1`, the activity change was -21.2%. Take `CCCCCc1ccc(-c2cn(Cc3ccc4ccccc4c3)nn2)cc1`: the activity change is 6.86%. In the case of `Cc1ccccc1NC(=O)CCOc1ccccc1`, the activity change is -83.3% (active). On to `Cn1nccc1C(=O)N1CCCC(C(=O)c2ccc(Oc3ccccc3)cc2)C1` (stereo not given), for which the activity change is -2.94%. Turning to `Cc1ccccc1OCC(=O)Nc1ccc2c(c1)ncn2C`, the activity change is 27.2%. Consider `COc1cc(C=O)c(Br)cc1OCC(=O)NCc1ccccc1`, for which the activity change was 15.5%.

Consider `COc1cccc(NC(=O)COc2cc(C)cc3oc(=O)cc(C)c23)c1`, for which the activity change is 15.1%.

For `O=C1/C(=C/c2ccc3c(c2)OCO3)Oc2cc(OCC(=O)N3CC(O)C[C@H]3C(=O)O)ccc21` (stereo not given in full), the activity change is 29%.

Consider `O=C(CCC(=O)c1cccs1)Nc1nc2ccccc2s1`, for which the activity change was -87.3% (active). Take `COc1ccc(-c2cc(C(=O)N(C)CC(=O)Nc3ccccc3Cl)c3ccccc3n2)cc1OC`: the activity change was 20%. In the case of `COc1ccc(C(=O)NC(=S)NNC(=O)c2c(-c3ccccc3)noc2C)cc1` it was 26.1%; in that of `C/C(=N\NC(=O)c1ccc(C)cc1)C1C(=O)c2ccccc2C1=O`, 17%.

`COc1ccc(/C(N)=N/OC(=O)Cc2ccccc2)cc1`: the activity change is -87.5% (active). Take `O=C(/C=C/c1ccc(F)cc1)NC(=S)NNC(=O)c1cccnc1`: the activity change is -112% (active).

In the case of `COc1ccc(CN2CCn3ncc(C(=O)Nc4ccc(Cl)cc4Cl)c3C2=O)cc1`, the activity change was 23.8%. The value for `CCCNC(=S)N1CCC(NC(=O)C23CC4CC(CC(C4)C2)C3)CC1` was 28.5%.

Turning to `O=C(Cc1cccs1)Nc1ccc([N+](=O)[O-])cc1`, the activity change was 10.5%. Turning to `Cc1cc(C)n(CCNCc2c(C(=O)N3C[C@@H](C)O[C@@H](C)C3)nc3ccc(Cl)cn23)n1`, the activity change is 11%.

For `Cn1ccc(=NC=C(C#N)C#N)c2ccccc21`, the activity change is 22.8%. In the case of `Cc1ccc(NC(=O)C2CC2c2ccccc2)cc1` (stereo not given) it was -86.2% (active). For the compound `COc1ccc(N2CCN(S(=O)(=O)c3cc(Br)cnc3N)CC2)cc1`, the activity change was 15.8%. Consider `O=C(COc1ncnc2c(Cl)cc(Cl)cc12)N1CCN(S(=O)(=O)c2ccccc2)CC1`, for which the activity change was 8.92%.

Turning to `CCN(CC)c1ccc(S(=O)(=O)N2CCCCC2)cc1NC(=O)C1=COCCO1`, the activity change was 0.314%. In the case of `Cc1nnc(NC(=O)/C=C/c2ccco2)s1` it was 12.9%; in that of `O=S1(=O)N=C(N(CCO)/N=C/c2ccccc2F)c2ccccc21`, 15.9%; in that of `COc1ccc(Cc2nnc(N/N=C/c3ccccc3O)[nH]c2=O)cc1OC`, -86.4% (active).

As to `Cc1cccc(OCCC(=O)Nc2ccccc2C(N)=O)c1`, the activity change is 11.3%. In the case of `O=C(/C=C/c1ccc2c(c1)OCCO2)c1ccc(O)cc1` it was -84.5% (active); in that of `C=CCO/N=C/C1=C(O)C(C(=O)OC)C(C)(C)CC1=O` (stereo not given), 9.19%. Take `Oc1ccc2ccc3cccc[n+]3c2c1`: the activity change is 42.1%. `S=C(NCc1ccc(Cl)cc1)NC12CC3CC(CC(C3)C1)C2`: the activity change is -20.7%. Take `N/C(=N\OC(=O)CCc1ccccc1)c1ccc(Cl)cc1`: the activity change is 7.92%. The value for `Cc1cc(C)c(C(N)=O)c(Cl)n1` was -0.00035%. Consider `CO/N=C/CC(=O)c1ccc(OC)cc1`, for which the activity change is 8.95%. With `Cc1ccc(C(=O)N2CCN(S(=O)(=O)N3CCOCC3)CC2)cc1`, the activity change was 14.3%. Consider `C=CS(=O)c1sc(Cl)c(N2CCOCC2)c1[N+](=O)[O-]` (stereo not given), for which the activity change is -83.3% (active). In the case of `Cc1cccc(CCNS(=O)(=O)c2ccc3c(c2)NC(=O)CO3)c1` it was -59.5%. As to `O=C(COC(=O)C1CCCCC1)Nc1ccc([N+](=O)[O-])cc1`, the activity change is -83.6% (active). As to `COCC(=O)N1CCCC(C(=O)c2ccc(C(F)(F)F)cc2)C1` (stereo not given), the activity change was 13.4%. `O=C(Nc1ccc(O)cc1)c1ccc(NC(=O)c2ccco2)cc1`: the activity change was 7.66%. In the case of `Cn1c(N)c(C(=O)COC(=O)C23CC4CC(CC(C4)C2)C3)c(=O)n(C)c1=O` it was 12.7%.

As to `O=C(/C=C\c1cn(-c2ccccc2)nc1-c1cccs1)N1CCOCC1`, the activity change was 28.5%. For `Oc1ccc(N=Nc2nccs2)c(O)c1`, the activity change was -86.3% (active). As for `O=C(CC1SCCNC1=O)Nc1ccc(Cl)cc1` (stereo not given), the activity change is -15%.

Consider `O=C(NC1CCCCC1)c1ccc(-c2ccc(Cl)cc2)o1`, for which the activity change is 2.19%. In the case of `O=C(/C=C/c1ccc2c(c1)OCO2)NCc1ccc(F)cc1`, the activity change is -82.8% (active). As to `O=C(CSc1ncn[nH]1)N/N=C/c1ccc(F)cc1`, the activity change was -5.64%.
